Active and inactive are the calls of the source.

Consider 16 compounds from PubChem BioAssay.

Assay [1] can be described thus: A549 cell viability effects, profiling panel, calcein-AM fluorescence, 48 h, basal (AID 1162). Conditions: higher = more signal.
A short description of assay [2]: adipocyte viability effects, profiling panel, cell-based, 3T3-L1 adipocytes, calcein-AM fluorescence, 48 h, basal (AID 1163). Conditions: 3T3-L1 adipocytes viability, higher = more signal.
Assay [3] can be described thus: HepG2 cell viability effects, profiling panel, calcein-AM fluorescence, 48 h, basal (AID 1164). Conditions: higher = more signal.
Assay [4] in a line: MM1S cell viability effects, profiling panel, calcein-AM fluorescence, 48 h, basal (AID 1165).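 Further: viability of MM1S multiple myeloma cells under basal unstimulated conditions.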 Conditions: higher = more signal.
Assay [5] can be described thus: basal RPMI8226 viability, no added stimulus, profiling panel, cell-based, calcein-AM fluorescence, 48 h, PK04 Diversity Set (AID 1166).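 Further: cells grown under basal conditions without added stimulus.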 Conditions: RPMI8226 myeloma viability, higher = more signal.
Assay [6] is described as follows: basal HepG2 mitochondrial membrane potential changes, profiling panel, cell-based, JC-1 fluorescence, 24 h, 100 nL compound (AID 1167). Conditions: higher = more signal.
A short description of assay [7]: basal 3T3-L1 adipocyte mitochondrial potential changes, profiling panel, cell-based, JC-1 fluorescence, 3T3-L1 adipocytes, 24 h, 100 nL compound (AID 1168). Conditions: JC-1 mitochondrial fluorescence, higher = more signal, called active from +8 up or from −8 down.
Assay [8] can be described thus: basal RPMI8226 mitochondrial membrane potential changes, profiling panel, cell-based, JC-1 fluorescence, 24 h, 100 nL compound (AID 1169). Conditions: RPMI8226 myeloma, JC-1 mitochondrial potential fluorescence, higher = more signal.
The nature of assay [9]: basal MM1S mitochondrial membrane potential changes, profiling panel, cell-based, JC-1 fluorescence, 24 h, 100 nL compound (AID 1170). Conditions: higher = more signal.
Assay [10] in a line: A549 lung cancer cell viability effects, profiling panel, resazurin fluorescence, 24 h, PK04 Diversity Set (AID 1171). Conditions: higher = more signal, called active from +8 up or from −8 down.
Further: test concentration not given here.

In the case of `COc1cc2c(cc1OC)CN(C(=O)[C@@H]1[C@H]3C(=O)O[C@H](c4ccccc4)[C@H](c4ccccc4)N3[C@H](c3ccccc3OCCO)[C@@]13C(=O)Nc1ccccc13)CC2`, the z-score is -0.225 in assay [1]; 1.85 in assay [2]; -0.174 in [3]; -0.998 in assay [4]; -0.622 in assay [5]; 0.648 in assay [6]. Also, the z-score is 3.09 (inactive) in assay [7], -0.509 in assay [8], 0.0343 in [9] and 0.872 (inactive) in assay [10].
As for `CO[C@@H]1COC(=O)CC=C[C@H](C)COC(=O)[C@H](Cc2ccccc2)NC(=O)CC=C[C@H]1C`, the z-score in assay [1] is 0.392; in [2], 0.509; in assay [3], 0.674; in assay [4], 0.305; in assay [5] it was 0.333; in assay [6], 0.883. Besides, the z-score in assay [7] is 0.258 (inactive); in assay [8], -0.146; in [9] it was -0.597; in [10], -0.145 (inactive).
Take `[N-]=[N+]=NCc1ccccc1C[C@]1(C(N)=O)N=C(c2ccc(OCCCO)cc2)O[C@H]1c1ccccc1CN=[N+]=[N-]`: the z-score in assay [1] is -0.633; in [2] it was 1.76; in assay [3], -1.35; in assay [4] it was -2.19; in [5], -3.71; in assay [6], 1.89. Besides, the z-score in [7] is 0.575 (inactive); in assay [8] it was -0.937; in assay [9], -0.621; in assay [10], -1.97 (inactive).
Regarding `COC(=O)[C@H]1[C@@H]2COc3ccccc3[C@H]2N[C@H]1C(=O)OC`, the z-score in assay [1] was 0.0306; in [2], 0.0308; in assay [3], 0.648; in assay [4], -1.29; in assay [5], -0.347; in assay [6] it was 0.321. Besides, the z-score is -0.819 (inactive) in assay [7], 0.195 in assay [8], -0.975 in assay [9] and -0.124 (inactive) in assay [10].
Turning to `CCCC=C(CCC)[C@@H](NC(=O)c1ccc(C(F)(F)F)cc1)c1ccccc1`, the z-score is -0.842 in [1]; 0.0679 in assay [2]; -1.59 in assay [3]; -2.51 in assay [4]; -2.58 in [5]; -2.98 in assay [6]. Further, the z-score in [7] was -0.208 (inactive); in assay [8] it was -0.601; in assay [9] it was -1.13; in assay [10] it was -0.396 (inactive).
On to `Cc1ccc(N2C(=O)c3ccccc3[C@](C)(C(=O)O)[C@@H]2c2ccc(CO)cc2)nc1`, for which the z-score was 0.0643 in assay [1]; 0.937 in [2]; -0.0479 in [3]; -0.231 in [4]; 0.614 in assay [5]; 0.521 in assay [6]. Moreover, the z-score in [7] is 0.23 (inactive); in assay [8] it was -0.167; in assay [9] it was 0.25; in assay [10], 0.755 (inactive).
On to `COCCOC(=O)N1C(=O)[C@@]2(c3cc(C#CCNC(N)=O)ccc31)[C@H](c1ccccc1OCCO)N1[C@H](c3ccccc3)[C@H](c3ccccc3)OC(=O)[C@H]1[C@@H]2C(=O)NC[C@H](O)c1ccccc1`, for which the z-score is -0.991 in assay [1]; -0.574 in [2]; 0.0681 in [3]; -0.344 in assay [4]; 0.941 in assay [5]; -1.64 in [6]. In addition, the z-score is 0.392 (inactive) in [7], -0.305 in assay [8], -0.803 in assay [9] and 0.868 (inactive) in [10].
In the case of `O=C1OCC=C[C@H]2OC34C=CCN(Cc5ccccc5)C(=O)[C@H]3N(CCO)C(=O)[C@@H]4[C@@H]12` (stereo not given in full), the z-score was 0.125 in assay [1]; 0.474 in [2]; -0.885 in assay [3]; 1.12 in assay [4]; 0.44 in assay [5]; -0.255 in assay [6]. Besides, the z-score in assay [7] was 0.367 (inactive); in assay [8] it was -0.0019; in assay [9] it was -0.216; in assay [10], 0.54 (inactive).
On to `CCN1C(C)=C(C(=O)OC)[C@@H](c2ccccc2)N2C(=O)[C@@]3(C(=O)OC)O[C@@]12[C@@H]1C(=O)CCC[C@@H]13`, for which the z-score in assay [1] was -0.195; in [2] it was 0.955; in assay [3] it was -0.369; in [4], 0.853; in [5] it was 0.476; in [6], 0.638. Moreover, the z-score in assay [7] is 0.881 (inactive); in assay [8], 0.538; in assay [9], 0.29; in assay [10] it was 0.282 (inactive).
In the case of `CO[C@H]1COC(=O)[C@@H](C)COC(=O)[C@H](Cc2ccccc2)NC(=O)CC=C[C@H]1C`, the z-score was -0.0475 in assay [1]; 0.838 in assay [2]; 0.53 in assay [3]; -0.0069 in assay [4]; -0.602 in assay [5]; 0.756 in assay [6]. The z-score in assay [7] is 0.906 (inactive); in assay [8] it was 0.25; in [9], 0.877; in assay [10], 0.733 (inactive).
For the compound `[N-]=[N+]=NCc1ccccc1C[C@]1(C(=O)N2CCCCC2)N=C(c2ccc(OCCCO)cc2)O[C@H]1c1ccccc1CN=[N+]=[N-]`, the z-score in assay [1] is 0.0482; in [2], 0.628; in assay [3] it was -0.503; in assay [4], -2.92; in assay [5], -4.22; in [6], 0.675. Further, the z-score in [7] is -0.539 (inactive); in [8], -1.19; in [9], -1.69; in [10] it was -0.179 (inactive).
Regarding `CC(C)[Si](OCC[C@H]1O[C@]2(C(=O)N(Cc3ccccc3)c3ccccc32)[C@@H](C)[C@@H]1[Si](C)(C)O)(C(C)C)C(C)C`, the z-score is -0.287 in [1]; 1.13 in assay [2]; 0.35 in [3]; -0.64 in assay [4]; -1.31 in assay [5]; 0.444 in assay [6]. The z-score in assay [7] was 0.578 (inactive); in assay [8] it was -0.82; in assay [9] it was -1.51; in [10] it was -1.46 (inactive).
As to `C[N+](C)(C)CCCCNC(=O)[C@H]1C[C@H]2C(=O)NCC(=O)N2[C@H]1c1cccc(OCCO)c1`, the z-score in [1] was -0.471; in assay [2], -0.387; in [3] it was -0.347; in assay [4] it was -0.0358; in assay [5], 0.311; in [6], -1.13. For the same compound, the z-score in assay [7] was -0.373 (inactive); in assay [8], -0.074; in assay [9], -0.314; in assay [10], -0.0078 (inactive).
Regarding `C=CC(=O)O[C@@H](Cc1ccccc1)[C@H]1C2C=CCCC=C2CN1Cc1cccc(Cl)c1` (stereo not given in full), the z-score in assay [1] was 1.07; in assay [2] it was 0.392; in assay [3] it was 0.216; in assay [4] it was -3.14; in assay [5], -2.84; in assay [6], 0.687. The z-score in [7] was 0.0156 (inactive); in [8] it was -0.233; in [9], 0.453; in assay [10] it was 1.11 (inactive).
Take `CCCC=C(CCC)[C@@H](NS(=O)(=O)c1cccc(C(F)(F)F)c1)c1ccc(C(=O)OC)cc1`: the z-score is -0.336 in assay [1]; -0.0748 in [2]; -1.07 in assay [3]; -0.008 in assay [4]; -0.341 in [5]; -1.25 in [6]. Besides, the z-score in assay [7] is -0.413 (inactive); in [8] it was 0.0542; in assay [9], -1.04; in assay [10] it was 0.206 (inactive).
Turning to `C/C(=N\O)C(=O)NCCCCCNC(=O)OCc1ccccc1`, the z-score in [1] was 1.3; in assay [2], 0.895; in assay [3], 0.206; in assay [4] it was 0.476; in [5], 0.239; in assay [6], 1.09. The z-score is 0.334 (inactive) in assay [7], -0.561 in [8], 1.24 in assay [9] and 0.707 (inactive) in assay [10].
